aSyn rescue = inhibitors of alpha-synuclein toxicity in yeast; Yeast expressing alpha-synuclein, growth rescue, BacTiter-Glo, 24 h; Potency, µM (highest dose often 46.1 µM), for the others: at the top dose growth rescue (activation), most hits filed as activators; 370,000 tested, 0.14% active; also: potency is read from the fitted curve at half-maximal effect; % of control where 0% means no effect; nearly all actives have a fitted effect of over 65% in size
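Screening used galactose-induced yeast with toxic alpha-synuclein levels, exposed to compound for 24 hr at 30 deg C. Cell growth, read with BacTiter-Glo luminescence, gave the measured signal.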
Akt phos inh = inhibitors of Akt phosphorylation; Neuro2A IGF-stimulated pAkt S473 HTRF, 20 min; hits give low values; activity change, % for hits at 50 µM; 360,000 tested, 0.32% active; in the data active = activity change below about -80%; inconclusive = mostly about -51% to -80%; also: % is scaled to controls: 0 for no effect and ±100 for the full control effect
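Single-point screen (50 µM final compound) in Neuro2A cells stimulated 20 min with 6 nM IGF at 37 deg C. After lysis, Ser473-phosphorylated Akt read by HTRF (ex 330 nm, em 615/665 nm) as the 665/615 ratio.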
Mito fusion act = inhibitors of mitochondrial division or activators of mitochondrial fusion; 320,000 tested, 0.23% active; Potency, µM (highest dose often 46.1 µM), inactives show at the top dose growth rescue (activation), actives largely listed as activators; AID 485298; S. cerevisiae fusion-defective mutant growth rescue, CellTiterGlo 48 h; also: potency is read from the fitted curve at half-maximal effect; % of control where 0% means no effect; nearly all actives have a fitted effect of over 45% in size
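Growth-rescue viability read-out: after 48 h at the non-permissive 37C in glycerol/ethanol YPEG, yeast mitochondrial fusion mutants are measured by CellTiterGlo luminescence; compounds (23 nl pinned per well) restoring growth score as division inhibitors or fusion activators.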
CCT chaperon mod = changes cytosolic chaperonin activity | purified chaperonin ATPase assay, HTRF ADP detection, 30 min | activity change, % (test concentration not listed), hits read low | 360,000 tested, 0.3% active | AID 651819; in the data active = activity change below about -30%; also: % is scaled to controls: 0 for no effect and ±100 for the full control effect
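TRiC (40 or 20 nM final, by batch activity) in 30 mM Tris pH 7.4, 100 mM KCl, 5 mM MgCl2, 1 mM DTT was treated with compound at 76 uM single dose, then 10 uM ATP, 30 min at 37 °C. ADP was read by HTRF Transcreener.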
Anesthetic bind = binds horse apoferritin like a general anesthetic. P02791. apoferritin/1-aminoanthracene competitive binding, fluorescence. Potency, µM (doses to about 77.5 µM), without a hit: at the top dose activity change, negative = displacement, most hits filed as inhibitors. 350,000 tested, 0.074% active. AID 485281; also: potency is read from the fitted curve at half-maximal effect; % is scaled to controls: 0 for no effect and ±100 for the full control effect; nearly all actives have a fitted effect of over 20% in size
Target sequence (P02791 2-175 limits assumed): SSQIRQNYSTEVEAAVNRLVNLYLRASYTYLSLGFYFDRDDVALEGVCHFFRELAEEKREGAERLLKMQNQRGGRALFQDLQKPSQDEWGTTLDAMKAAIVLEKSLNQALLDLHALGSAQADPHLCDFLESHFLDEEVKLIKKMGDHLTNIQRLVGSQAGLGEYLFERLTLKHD
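Horse-spleen apoferritin (10 uM) in 50% saturated 1-aminoanthracene in PBS was incubated 10 min at room temperature with compound. Fluorescence (ex 380, em 535 nm) was normalized to free and bound 1-AMA, with concentration-response fitted by a four-parameter Hill equation.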
TDP43 rescue = inhibitors of TDP-43 toxicity in yeast; TDP-43 expressing yeast growth rescue, BacTiter-Glo, 24 h; Potency, µM (titrated, usually from 46.1 µM), inactives show top-dose growth rescue (activation), actives largely listed as activators; 410,000 tested, 1.8% active; AID 652104; also: potency is read from the fitted curve at half-maximal effect; % of control where 0% means no effect; nearly all actives have a fitted effect of over 50% in size
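Yeast expressing TDP-43 (pregrown in raffinose, seeded at OD600=0.02 in galactose medium) exposed to compounds 24 hr at 30 deg C. Growth read by BacTiter-Glo luminescence; rescue of toxicity appears as increased signal.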
Numbers without * were called inactive; i = inactive; u = inconclusive; x = not tested or not shown; [ ] = dose if it differs, or a comment. Rows were chosen to be rich in hits. Some 2.5% of all compounds tested hit in one or more screens of this group. Unless noted, calls follow the shape of the dose curve; as a rule, active = well fitted curve in the direction sought with a large enough effect; inconclusive = small, poorly fitted or top-dose-only effect, or another doubt; inactive = no such curve, though single readings can be large; an effect the other way counts as inactive or inconclusive.

SMILES	aSyn rescue	Akt phos inh	Mito fusion act	CCT chaperon mod	Anesthetic bind	TDP43 rescue
CCc1nc(Nc2ccccc2)c2oc3ccccc3c2n1	x	x	6%	0	-10%	11µM*
Cn1c(SCCC#N)nnc1-c1ccccc1F	0%	i	1%	1	-8%	13%
Cn1nc(C(=O)N2CCN(c3ccccc3)CC2)c2c1-c1ccccc1SC2	x	x	x	x	78%	u
Cc1ccc(C2=CC(=O)C[C@H](c3ccc(F)cc3)C2)cc1	14%	i	u	-1	x	16µM*
CC(C)c1ccc(NC(=O)C2Cc3ccccc3N2C(=O)c2ccccc2)cc1 (stereo not drawn)	x	x	x	x	-17%	-13%
Cc1cc(NC(=O)c2ccccc2O)nc(C)n1	-12%	i	-5%	-4	-1%	19%
O=c1c2ccccc2nnn1CSc1ccc2ccccc2n1	u	i	15%	-3	2%	18µM*
c1ccc2[nH]c(NC3=NCCC3)nc2c1	0%	i	-10%	-98*	-16%	17%
COc1ccc(C/C(N)=N/OC(=O)CCc2ccccc2)cc1	-37%	i	-11%	0	-14%	u
Cc1c(C(=O)Nc2ccccc2)cnn1-c1ccccc1	0%	i	x	2	x	0%
CCc1ccccc1N1CC(c2nc3ccccc3n2CCC2CCCCC2)CC1=O (stereo not drawn)	x	x	x	x	48%	-90%
NC(=O)c1c(NC(=O)COC(=O)CSc2nnc(-c3ccc(Cl)cc3)o2)sc2c1CCC2	4%	-104%*	3%	1	-12%	13%
CCOC(=O)c1sc2cccc(F)c2c1S(=O)(=O)Nc1ccccc1F	x	x	x	x	u	18µM*
O=C(CCl)Nc1cn(-c2ccccc2)nc1-c1ccc(F)cc1	4%	i	-4%	1	-2%	8.9µM*
COC(=O)c1ccc(Oc2ccc(S(=O)(=O)N3CCCCC3)cc2N)cc1	13µM*	i	-13%	-6	2%	u
COc1ccc(C(=O)O/N=C(\N)c2ccc(OC)c(OC)c2)c(OC)c1	2%	i	3%	-3	48%	u
COc1ccc(S(=O)(=O)NCCc2csc3nc(-c4ccc(OC)c(OC)c4)nn23)cc1C	x	x	x	x	-12%	14%
CCOn1c(=O)c(=O)n(OCc2ccccc2)c2ccccc21	7%	i	-3%	-1	3%	u
COc1ccc(C2CC(c3ccccc3C(F)(F)F)=NN2c2ccc(S(N)(=O)=O)cc2)cc1 (stereo not drawn)	5%	i	x	1	x	15%
COc1ccc(OC)c2sc(N3CCN(C(=O)C4CC4)CC3)nc12	x	x	x	x	-2%	0%
COC(=O)c1oc2ccc(Br)cc2c1NC(=O)CN1CCN(C)CC1	2%	-115%*	x	-5	x	0%
O=C1S/C(=C\c2ccc(O)c([N+](=O)[O-])c2)C(=O)N1c1ccccc1Cl	16%	i	-18%	-2	13µM*	-21%
O=S(=O)(NCc1ccc(F)cc1)c1ccc(Br)cc1Br	20µM*	i	17%	3	x	22µM*
Cc1ccc(C(=O)CC2(O)C(=O)N(Cc3ccc4c(c3)OCO4)c3ccccc32)cc1 (stereo not drawn)	11%	i	27%	0	14µM*	24%
CCCCc1ccc(CC(=O)NO)cc1	16µM*	x	x	x	x	x
Nn1c(SCC(=O)Nc2ccc(S(=O)(=O)N3CCCC3)cc2)nnc1C(F)(F)F	-12%	-107%*	-4%	0	2%	-20%
O=C1C2C3C=CC(C3)C2C(=O)N1CN(Cc1ccccc1)CN1C(=O)C2C3C=CC(C3)C2C1=O (stereo not drawn)	6%	i	-5%	-2	-17%	5.6µM*

Screens: PubChem, National Center for Advancing Translational Sciences (NCATS)
